PubChem BioAssay AID1159580 (chemical genetic matrix, 2015)
“And” between values parts separate entries of the source, which are not always exact repeats. Identical values can stand only once. The campaign covered roughly 5,500 compounds. About 2,000 (36%) were called active. Roughly 18% stayed inconclusive and do not appear here. Cut-off read from the data, not from the text of the source: active = normalized growth mostly below about 0.91 (no sharp cut-off); inconclusive = no clear call, values can overlap the other calls; inactive = mostly above about 0.92. The list shows a part of the results.

Assay: chemical genetic growth profiling, strain panel (AID 1159580);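 note: tested at 20 µM; growth read once vehicle control cultures reached saturation at 30 °C; 1 = growth at the plate median or of vehicle wells; lower values mean less growth of the strain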
Settings: S. cerevisiae deletion strains, growth OD

Measured: normalized growth

Nc1ccc(C(=O)O)cc1
inactive: locus YAL021C, strain ccr4, hits give low values 0.984 | locus YAL026C, strain drs2, hits give low values 1.01 | locus YAL030W, strain snc1, hits give low values 1.01 | locus YBL061C, strain skt5, hits give low values 1.02 | locus YBR009C, strain hhf1, hits give low values 0.993 | locus YBR021W, strain FUR4, hits give low values 1.01 | locus YBR023C, strain chs3, hits give low values 1.03 | locus YBR171W, strain sec66, hits give low values 1.02 | locus YBR229C, strain ROT2, hits give low values 0.996 | locus YBR231C, strain swc5, hits give low values 1.04 | locus YBR279W, strain paf1, hits give low values 1.02 | locus YCL011C, strain gbp2, hits give low values 1.01 | locus YCL016C, strain dcc1, hits give low values 1.03 | locus YCL029C, strain bik1, hits give low values 1.01 | locus YCL061C, strain MRC1, hits give low values 1.02 | locus YCL069W, strain vba3, hits give low values 1.01 | locus YCR088W, strain abp1, hits give low values 1.01 | locus YDL005C, strain med2, hits give low values 1.02 | locus YDL035C, strain GPR1, hits give low values 1.01 | locus YDL040C, strain nat1, hits give low values 1.02 | locus YDL074C, strain BRE1, hits give low values 1.03 | locus YDL101C, strain DUN1, hits give low values 1.02 | locus YDL134C, strain PPH21, hits give low values 1.01 | locus YDL185W, strain tfp1, hits give low values 1.03 | locus YDL192W, strain arf1, hits give low values 1.01 | locus YDR001C, strain nth1, hits give low values 1 | locus YDR069C, strain doa4, hits give low values 1.04 | locus YDR101C, strain arx1, hits give low values 0.996 | locus YDR137W, strain rgp1, hits give low values 1.01 | locus YDR159W, strain sac3, hits give low values 1 | locus YDR162C, strain NBP2, hits give low values 1.02 | locus YDR195W, strain ref2 1.04 | locus YDR297W, strain sur2, hits give low values 1.02 | locus YDR318W, strain mcm21, hits give low values 1.01 | locus YDR334W, strain swr1, hits give low values 1.01 | locus YDR335W, strain msn5, hits give low values 1.02 | locus YDR388W, hits give low values 1.01 | locus YDR392W, strain spt3, hits give low values 0.972 | locus YDR502C, strain sam2, hits give low values 1.01 | locus YEL003W, strain gim4, hits give low values 1.02 | locus YEL037C, strain rad23, hits give low values 1.01 | locus YEL061C, strain CIN8 (second series), hits give low values 1.02 | locus YEL061C, strain CIN8, hits give low values 1 | locus YER015W, strain faa2, hits give low values 1.04 | locus YER016W, strain bim1, hits give low values 0.987 | locus YER110C, hits give low values 1.02 | locus YER111C, strain swi4, hits give low values 1.03 | locus YER155C, strain BEM2 (second series), hits give low values 1.04 | locus YER155C, strain BEM2, hits give low values 0.994 | locus YER167W, strain BCK2, hits give low values 1.01 | locus YFR010W, strain ubp6, hits give low values 1.02 | locus YGL078C, strain dbp3, hits give low values 1 | locus YGL086W, strain mad1, hits give low values 1 | locus YGL167C, strain pmr1, hits give low values 1.02 | locus YGL173C, strain kem1, hits give low values 1.03 | locus YGL227W, strain vid30, hits give low values 1 | locus YGL240W, strain doc1, hits give low values 1.03 | locus YGL248W, strain PDE1, hits give low values 1 | locus YGL253W, strain hxk2, hits give low values 1.01 | locus YGR078C, strain PAC10, hits give low values 1 | locus YGR135W, strain pre9, hits give low values 1.02 | locus YGR252W, strain gcn5, hits give low values 1.04 | locus YHR027C, strain rpn1, hits give low values 1.02 | locus YHR030C, strain SLT2, hits give low values 0.999 and 1.11 | locus YHR079C, strain IRE1 (second series), hits give low values 1.01 | locus YHR079C, strain IRE1, hits give low values 1.01 | locus YHR094C, strain hxt1, hits give low values 1.01 | locus YHR129C, strain ARP1, hits give low values 1 | locus YHR142W, strain chs7, hits give low values 0.988 | locus YHR200W, strain rpn10, hits give low values 1.02 | locus YIL066C, strain RNR3, hits give low values 1.01 | locus YIL073C, strain SPO22, hits give low values 1.03 | locus YIL125W, strain kgd1, hits give low values 1.01 | locus YIR030C, strain dcg1, hits give low values 1.02 | locus YJL092W, strain hpr5, hits give low values 1.02 | locus YJL095W, strain BCK1 (second series), hits give low values 1 | locus YJL095W, strain BCK1, hits give low values 1.04 and 1.01 | locus YJL115W, strain asf1, hits give low values 1.02 | locus YJL129C, strain trk1, hits give low values 1.02 | locus YJL134W, strain LCB3, hits give low values 1 | locus YJL154C, strain vps35, hits give low values 1.03 | locus YJL164C, strain tpk1, hits give low values 1 | locus YJL166W, strain qcr8, hits give low values 1.06 | locus YJL168C, strain set2, hits give low values 1.01 | locus YJL187C, strain SWE1 (second series), hits give low values 1.03 | locus YJL187C, strain SWE1, hits give low values 1.02 | locus YJR043C, strain POL32, hits give low values 0.996
